# Pf Dd2 inh: blocks in vitro growth of P. falciparum Dd2; Potency, µM (highest dose often 28.9 µM), without a hit: at the highest dose activity, negative = inhibition, hits mostly inhibitors; AID 1347417; hit rate 4.3% among 120,000; P. falciparum Dd2 growth, SYBR Green, 72 h; active = well fitted inhibition curve with a large enough effect;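 also: plate controls were DMSO vehicle for no effect and reference drug for full effect; nearly all actives have a fitted effect of over 65% in size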
#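 Infected erythrocytes (Dd2, 0.3% parasitemia, 2.5% hematocrit final) are added to compound in RPMI-1640/Albumax II medium, grown 72 h at 37C in low oxygen, then lysed with saponin/Triton-X containing SYBR Green and read by fluorescence.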
# * marks the source's active call; other numbers are inactive results; i = inactive; [ ] = dose if it differs, or a comment. The full list was thinned out, with hits kept by preference. Potency is read from the fitted curve at half-maximal effect.
SMILES,Pf Dd2 inh
Cn1cc(C(=O)NCC2CN(C(=O)c3ccccc3)CC23CN(c2ccccc2)C3)cn1 (stereo not drawn),i
COc1ccc(C2C=C(c3ccccc3)Nc3nc(NC(=O)/C=C/c4ccccc4Cl)nn32)cc1 (stereo not drawn),7.1µM*
COc1ccc(-c2c(C)c3ccc(O)c(CN4CCCCC4C)c3oc2=O)cc1OC (stereo not drawn),11µM*
O=S(=O)(c1ccccc1Cl)N1CCCC(CO)(Cc2cccc(Cl)c2)C1 (stereo not drawn),-21%
COc1ccc(NC(=O)CN2C(=O)NC(c3ccc(Cl)cc3)C3=C2COC3=O)cc1Cl (stereo not drawn),-5%
Cc1ccc(-n2nc3c(N4CCC(C(=O)N5CCC(C)CC5)CC4)nnc(C)c3c2C)cc1,0%
CN(C)C(=O)N(C)Cc1cccc(C(F)(F)F)c1,3%[44.1 µM]
O=C(C[C@@H]1O[C@H](CNC(=O)c2cccc(F)c2)[C@@H](O)[C@H]1O)Nc1ccccc1,-18%[44.1 µM]
Cc1cc(C(=O)N2[C@@H]3CC[C@H]2CC(NC(=O)c2ccc(F)cc2)C3)n[nH]1 (stereo partly drawn),-14%
O=C(c1cccc(F)c1)N1CCC(n2cc(-c3nc(C4CC4)no3)nn2)C1 (stereo not drawn),i
COc1ccccc1N1CCCc2ncc(C(=O)N3CCCC[C@@H]3Cc3ccccc3)cc21,4.5µM*
CS(=O)(=O)NC[C@H]1O[C@@H](CO)[C@@H](O)[C@H]1N1CCc2ccccc2C1,-8%[44.1 µM]
O=C1NCC2(CCN(Cc3ccc(C(F)(F)F)cc3)CC2)Oc2ccccc21,-5%
CCCNC(=O)N[C@@H]1C[C@H](Cn2cc(CN(C)C)nn2)[C@@H](O)[C@H]1O,17%[44.1 µM]
CN(C)c1nc2c(c(=O)[nH]1)CCN(Cc1ccc(F)cc1)CC2,53%[5.79 µM]
CC(=O)Nc1ccc([C@@H](O)[C@H]2COCC(=O)N2CC(C)C)cc1,-14%[44.1 µM]
COc1cc2c(cc1OC)C(CNC(=O)c1ccccc1)N(C(=O)Nc1ccccc1F)CC2 (stereo not drawn),i
O=C1COCCN1c1cc(-c2cnc3[nH]ccc3c2)cn2cncc12,4%[44.1 µM]
Cc1ccn2c(Nc3ccc(C(C)C)cc3)c(-c3cccnc3)nc2c1,11µM*
O=C(Cn1c(=O)c2c(n1Cc1ccccc1)CN(Cc1ccccc1)CC2)NCc1ccc(F)cc1,i
Cc1c(C(=O)N2CCCCC2)c(S(=O)(=O)NCc2ccc(N(C)C)cc2)c(C)n1C,-17%
Cc1nc(C)c(C(=O)N2CCCCCCNC(=O)[C@@H]3C[C@@H](c4nc(C(C)C)no4)C[C@@H]32)s1,i
CCc1ccc(C(=O)N2CCC(c3n[nH]c(=O)n3Cc3ccc(F)cc3)CC2)cc1,-26%
O[C@]1(c2ccccc2)CCN(Cc2ccncc2)C[C@H]1N1CCCC1,0.71µM*
Cc1ccc(CNC(=O)NCC23CCC=C2N(C)C(=O)CC3)cc1 (stereo not drawn),-2%
SMILES,Pf Dd2 inh
Cc1ccc(CN2C(=O)c3ccccc3Sc3ccc(C(=O)NC4CCCC4)cc32)cc1,-5%
CCCOc1ccc(CNC(=O)c2ccc(-n3c(C)cc4c3CCC(C)C4)cc2)cc1 (stereo not drawn),432%[5.79 µM]
Cc1cnc(C(=O)N2CCCCCCNC(=O)[C@@H]3C[C@@H](C(=O)N4CCc5ccccc5C4)C[C@@H]32)cn1,-16%
CNC(=O)c1noc([C@@H]2CC(F)(F)CN2C(=O)C(C)C)n1,27%
COc1ccccc1CNC(=O)Cc1csc2nc(-c3ccccc3)cn12,-20%
Cc1noc(C)c1S(=O)(=O)N1CCC(N(CCC(C)C)C2CCOCC2)CC1,13µM*
Cc1ccccc1C(=O)Nc1sc2c(c1C(=O)N1CCCCC1)CCC(C(C)(C)C)C2 (stereo not drawn),5.6µM*
COCCNc1ncc(C(=O)O)c(-c2cc(F)cc(F)c2)n1,24%
N#Cc1ccc(CN2C[C@@H](CO)[C@H](c3ccncc3)C2)cc1,12%
CC(=O)N1CCC(C(=O)NC[C@@H]2C=C(C)[C@H](CC(=O)N(C)Cc3ccccc3)C[C@H]2C(C)C)CC1,-4%
CN1CCCCCC(O)c2cc(C(=O)NCCN3CCOCC3)ccc21 (stereo not drawn),-16%
Cc1noc(C)c1C(=O)N1CCC2(CC1)CC(c1ccccc1)C(=O)N(C)C2 (stereo not drawn),4%
Cc1ccc(CCNC(=O)c2ccc(CSc3nc4ccncc4n3Cc3ccc(F)cc3)cc2)cc1,4.5µM*
Cc1cc(OC2CN(Cc3ccc(F)cc3)C2)ccc1F,i
C=CCNC(=O)c1cnn2c1CN([S+](=O)([O-])c1cccc(OC)c1)CC2,-19%
COc1ccccc1N1CCN(c2ncnc3c2cnn3-c2cc(Cl)ccc2C)CC1,8.9µM*
COc1ccc(N2CCN(C(=O)CCc3conc3-c3ccc(F)cc3)CC2)cc1,i
Cc1nc(NCc2ccc(S(=O)(=O)N(C)C)cc2)cc(C2CC(O)C2)n1 (stereo not drawn),-8%
Cc1nc2cccnc2n1CC1CCCN(S(=O)(=O)c2ccc(F)c(F)c2)C1 (stereo not drawn),-17%
O=C1[C@@H]2C[C@@H](CN2CC2CC2)Oc2ccccc2N1Cc1ccc(OC(F)(F)F)cc1,4µM*
COCCOC1CCOC2(CCN(C(=O)c3cc(C)nn3C)CC2)C1 (stereo not drawn),-18%
O=C(Cc1c[nH]c2ccccc12)NC1CCCc2c1[nH]c1ccc(F)cc21 (stereo not drawn),13µM*
CCOc1ccc(S(=O)(=O)c2c(C(=O)c3ccc(CC)cc3)cnc3ccc(C)cc23)cc1,i
CCn1cc(C(=O)N2CCN(c3cc(C)ccc3C)CC2)c(=O)c2cc(S(=O)(=O)N3CCCCC3)ccc21,12%
COc1ccc(-c2cn3c(n2)CO[C@@H](CNC(=O)c2ccccc2OC)C3)cc1,i
SMILES,Pf Dd2 inh
O=C(Nc1cccc(F)c1)N1CCC(n2cnnc2C2CC2)C1 (stereo not drawn),-6%
CC1CCN(C(=O)[C@@H](C)C2CC[C@@]3(C)CC[C@H](NC(=O)COc4ccccc4)[C@@H](C)[C@@H]3[C@H]2O)CC1 (stereo partly drawn),i
COCCNC(=O)c1ccc2c(c1)N(C)C(CC(=O)NCCO)CO2 (stereo not drawn),2%
COc1ccccc1CNC(=O)c1ccc(Cn2ccn3nc4c(c3c2=O)CCCC4)cc1,-2%
Cc1cc(CN2CCC3CC(=O)NCCC3C2)cc(C)n1 (stereo not drawn),13%[44.1 µM]
COc1ccc(-c2noc([C@@H]3CCCN3C(=O)c3ccncc3)n2)cc1OC,80%
CCN(Cc1cccc(OCCO)c1)CC1CCCN(CCc2cccc(OC)c2)C1 (stereo not drawn),10µM*
CC(C)CCNC(=O)N1CCC(OC2CCN(S(C)(=O)=O)CC2)CC1,i
O=C1CCN(C(=O)c2ccccn2)CCCC(c2nc(-c3ccccc3)no2)CCN1 (stereo not drawn),-24%
Cc1nc2nncn2c(Nc2ccc(F)cc2)c1C,5%
COCCC1(NC(=O)C2CCOCC2)CCN(C(=O)c2cccnc2C)CC1,0%
COc1ccccc1NC(=O)CC1CCCN(c2cn[nH]c(=O)c2)C1 (stereo not drawn),24%
O=C(Cn1nc2c(cc1=O)CCCC2)N1CCSCC1,7%
O=C(NC1(C(F)(F)F)NC(=O)N(CCc2ccccc2)C1=O)c1ccc(Cl)cc1 (stereo not drawn),i
Cc1ccc(-c2cc3c(=O)n(CCNC(=O)c4cc(Cl)ccc4F)ccn3n2)c(C)c1,i
COc1ccc(OC)c(CNC(=O)c2c(C)oc3ncn(CC(C)C)c(=O)c23)c1,10µM*
O=C1NCN(Cc2ccc(Cl)cc2)C12CCN([S+](=O)([O-])c1cccc(C(F)(F)F)c1)CC2,15%
Cc1cc(F)ccc1CN1CCC(CO)(CN2CCCC2)CC1,i
Cc1cccc(CC(=O)N2CCC(c3n[nH]c(=O)n3Cc3ccc(F)cc3)CC2)c1,-24%
CCN(CC)CCCNC(=O)Cc1ccc(NC(=O)N2CCCCc3ccccc32)cc1,17%
Cc1cc2[nH]c(=O)c(=O)[nH]c2cc1S(=O)(=O)N1CCN(c2ccccc2F)CC1,9%
Cn1cc(CN2CCc3ccccc32)ccc1=O,-6%
O=C1CCN(S(=O)(=O)c2ccccc2)CCCN(Cc2ccc3cc[nH]c3c2)CCN1,5µM*

# Assay outcomes (PubChem BioAssay)
